Reference: publication PMC5540273 (PLoS ONE, 2017)

Columns and labels:
Conditions in all cases: concentration: 1 μM, replicates: in singlicate; n = 1
CDKL3 = tested on: CDKL3
CDKL5 = tested on: CDKL5
CHEK1 = tested on: CHEK1
CHEK2 = tested on: CHEK2
CIT = tested on: CIT
CLK1 = tested on: CLK1
CLK2 = tested on: CLK2
CLK3 = tested on: CLK3
CLK4 = tested on: CLK4
CSF1R-autoinhibited = tested on: CSF1R-autoinhibited
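Also: KINOMEscan kinase panel screen.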

| SMILES | %Inh (CDKL3) | %Inh (CDKL5) | %Inh (CHEK1) | %Inh (CHEK2) | %Inh (CIT) | %Inh (CLK1) | %Inh (CLK2) | %Inh (CLK3) | %Inh (CLK4) | %Inh (CSF1R-autoinhibited) |
| --- | --- | --- | --- | --- | --- | --- | --- | --- | --- | --- |
| COc1ccc(CNC(=O)NC2CCN(c3ccnc(Nc4ccc(F)cc4)n3)C2)cc1 (stereo not shown) [GSK1379706] | 0% | 0% | 8% | 48% | 9% | 16% | 0% | 0% | 8% | 50% |
| COc1cccc(C2=C(Nc3cccc(C(=O)O)c3)C(=O)NC2=O)c1 [SB-390770] | 0% | 0% | 0% | 0% | 39% | 9% | 21% | 0% | 20% | 0% |
| O=C(NCc1cccs1)c1cc(C(=O)c2c(Cl)cccc2Cl)c[nH]1 [GW823670] | 21% | 0% | 22% | 0% | 16% | 0% | 22% | 0% | 0% | 0% |
| Cc1ccc(-c2ccc3c(ccc4sc5c(c43)NC[C@@H](C)N=C5N(C)C)n2)cn1 | 0% | 0% | 0% | 1% | 0% | 0% | 0% | 0% | 0% | 14% |
